Source: PubChem BioAssay (Tox21)
Values joined by “and” are separate entries in the source; they are usually repeats but may differ in a detail not shown here. Equal values may be shown once. Inconclusive results are not listed. Where a call stands in place of a potency, no number is given. More than one record can exist for a structure, and the calls need not agree. Active and inactive are the calls of the source. Calls come from the whole dose curve; as a rule, active = well fitted activation curve with a large enough effect in the repeat runs; inconclusive = weak or mixed curves; inactive = flat fitted curve, though single readings scatter.

Test: A CellTox Green Cytotoxicity Assay to monitor cytotoxicity in HepG2 cells - 16 hour (AID 1224876); note: nearly all actives have a fitted effect of over 45% in size
Details: CellTox Green fluorescence; series mostly up to 76.8 µM
Description: National Center for Advancing Translational Sciences [NCATS]
NIH Chemical Genomics Center [NCGC]
U.S. Environmental Protection Agency [EPA]
National Institutes of Environmental Health Sciences [NIEHS]
National Toxicology Program [NTP]
Cell-based models are critical for drug discovery. Determining the natural cytotoxic effects resulting from test compounds is an essential research activity. A CellTox Green Cytotoxicity Assay to monitor cytotoxicity in real time of continues cell culture during 40 hours of the compound treatment was used to screen Tox21 10K library compounds in HepG2 cells. CellTox Green Cytotoxicity Assay is a nonlytic, homogeneous, biofluorescent method to measure cytotoxicity in cell culture after experimental manipulation. The assay system uses a proprietary asymmetric cyanine dye that is excluded from viable cells but preferentially stains the dead cell's DNA. […] Viable cells produce no appreciable increases in fluorescence. Therefore, the fluorescence signal produced by the binding interaction with dead cell DNA is proportional to cytotoxicity.
The mixture of HepG2 cell suspension and reagents were dispensed at 600cells/6 ul/well in 1536-well tissue culture treated black solid bottom plates using a Multidrop dispenser. After the assay plates were incubated at a 37 C/5% CO2 incubator for 5 hours, 23 nL of compounds dissolved in DMSO, positive and negative controls was transferred to the assay plate by a pintool work station. The plates were incubated at 37 C for 40 hours. The fluorescence intensity were measured at 0h, 8h, 16h, 24h, 32h and 40h time points using ViewLux plate reader during compound treatment.
Potency is the fitted concentration of half-maximal effect.

| Compound | Potency |
| --- | --- |
| c1ccc(OCCOc2ccccc2)cc1 | inactive |
| C=C(C)C(=O)OCCOCCOCCOC(=O)C(=C)C | inactive |
| CC(=O)Nc1cccc(O)c1 | inactive |
| CC(C)c1ccc(S(=O)(=O)O)cc1 | inactive |
| CCN(CC)c1ccc(C(=O)c2ccccc2C(=O)O)c(O)c1 | inactive |
| CCc1cccc(C)c1N | inactive |
| Cc1occc(=O)c1O | inactive |
| OCCOCCOCCO | inactive |
| O=C(O)c1ccccc1C(c1ccc(O)cc1)c1ccc(O)cc1 | inactive |
| CCc1ccc(CCOc2ccc(CC3SC(=O)NC3=O)cc2)nc1 (stereo not given) | inactive |
| CC1=CC(=O)NS(=O)(=O)O1 | inactive |
| C[C@H]1C[C@H]2[C@@H]3CCC4=CC(=O)C=C[C@]4(C)[C@@]3(F)[C@@H](O)C[C@]2(C)[C@@]1(O)C(=O)CO | inactive |
| CC(=O)c1ccccc1 | inactive |
| CCCCCCCC(=O)OC | inactive |
| CCCCCC1=CCCC1=O | inactive |
| FC(F)(F)c1ccc(Cl)c(Cl)c1 | inactive |
| O=C(O)c1cc(=O)c2c(OCC(O)COc3cccc4oc(C(=O)O)cc(=O)c34)cccc2o1 | inactive |
| CC(=O)CC(=O)Nc1ccccc1C | inactive |
| CCC(O)OC(O)CC (stereo not given) | inactive |
| CC(C)CC(=O)CC(C)C | inactive |

| Compound | Potency |
| --- | --- |
| CC(C)(N)CO | inactive |
| O=C(O)c1cc(C(=O)O)cc(S(=O)(=O)O)c1 | inactive |
| C#CCN(C)Cc1ccccc1 | inactive |
| OCC(CO)(CBr)CBr | inactive |
| CCCCCCOCCO | inactive |
| CCC(O)OCCCOC (stereo not given) | inactive |
| CCCCCC/C(C=O)=C\c1ccccc1 | inactive |
| CC[C@H](C)C(=O)O[C@H]1C[C@@H](C)C=C2C=C[C@H](C)[C@H](CC[C@@H]3C[C@@H](O)CC(=O)O3)[C@H]21 | 49.6 µM (active) and inactive and 16.9 µM (active) |
| CC1CCC2CC1C2(C)C (stereo not given) | inactive |
| CCCSc1ccc2nc(NC(=O)OC)[nH]c2c1 | inactive |
| CCCCN(CCCC)CCCC | inactive |
| CCCCC(CC)COC(=O)CCCCC(=O)OCC(CC)CCCC (stereo not given) | inactive |
| C=CCNC(N)=S | inactive |
| OCc1cccnc1 | inactive |
| O=c1[nH]c(=O)n([C@H]2C[C@H](O)[C@@H](CO)O2)cc1Br | inactive |
| C[C@H]1C[C@@H]2[C@H]([C@@H](O)C[C@@]3(C)[C@H]2CC[C@]3(O)C(=O)CO)[C@@]2(C)C=CC(=O)C=C12 | inactive |
| O=[N+]([O-])c1ccc(/C=C/c2ccc([N+](=O)[O-])cc2S(=O)(=O)O)c(S(=O)(=O)O)c1 | inactive |
| CC1=C(C)S(=O)(=O)CCS1(=O)=O | inactive |
| CC(=O)OCC(=O)[C@@]12N=C(C)O[C@@H]1C[C@H]1[C@@H]3CCC4=CC(=O)C=C[C@]4(C)[C@H]3[C@@H](O)C[C@@]12C | inactive |
| CCCCC(CC)CO (stereo not given) | inactive |
